The source of these data is PubChem BioAssay AID1362 (SRMLSC, 2008).

Structures are written as SMILES. The whole screen tested about 190,000 compounds, of which about 4,000 (2.1%) were called active. No stated cut-off is given here; in the data, active means inhibition above about 58%; inactive means the rest, inconclusive results apart; tested in S. cerevisiae. The entries come from a sample that favours actives as a whole.

A short description of this experiment: growth inhibition of WT strain, primary screen, mitochondrial fusion inhibitor project, WT and mutant strains, chemical genetic (AID 1362). The conditions noted are these: mitochondrial fusion phenotypic screen, at 10 µM.
The mark [1] stands for this setting: WT strain, growth inhibition, stronger effect = higher value.

In general, inhibition refers to the change of the read-out against control, counted positive when it falls. For the compound `CC(C)CCn1c(CN(C)Cc2ccccc2)nc2c1c(=O)n(C)c(=O)n2C`, the inhibition is 1.88% (inactive) under setting [1] and 1.47% (mutant strain inhibition).

For `Cc1ccc(-n2[nH]c(C)c(/C=N/N3C(=O)c4cccc5cccc(c45)C3=O)c2=O)cc1`, the inhibition under setting [1] was 13.3% (inactive) and the inhibition (mutant strain inhibition) stood at 13%.

As for `Cc1ccc(N(CC(=O)Nc2cccc(N(C)S(C)(=O)=O)c2)S(C)(=O)=O)cc1`, the inhibition is 0.56% (inactive) under setting [1] and -23% (mutant strain inhibition).

For `CCNC(=S)NNC(=O)C1CCN(Cc2ccccc2)CC1`, the inhibition reads like this: under setting [1], 2.38% (inactive); (mutant strain inhibition) -10.7%.

For `CCn1c(SCc2ccc(C)cc2)nnc1-c1nn(-c2ccccc2)ccc1=O`, the inhibition runs as follows: under setting [1], 4.19% (inactive); (mutant strain inhibition) -13.4%.

`CC(c1ccco1)N(C(=O)c1ccc(S(=O)(=O)N2CCCCC2)cc1)c1ccccn1` (stereo unspecified): the inhibition runs as follows: under setting [1], 4.63% (inactive); (mutant strain inhibition) -4.51%.

Take `CO/N=C/c1ccc(N2CCN(C(=O)c3cccc(Cl)c3)CC2)c([N+](=O)[O-])c1`: the inhibition under setting [1] was 36.5% (inactive) and the inhibition (mutant strain inhibition) was determined as 22.2%.

With `CC(=O)Nc1ccc(NC(=S)NC(=O)/C=C/c2ccccc2)cc1`, the inhibition by setting is: under setting [1], -1.35% (inactive); (mutant strain inhibition) -0.82%.

For `CCOc1c(Cl)cc(/C=N/O)cc1OC`, the inhibition under setting [1] is -6.94% (inactive) and the inhibition (mutant strain inhibition) is -20.7%.

For `CCOC(=O)c1cnc(-n2nc(C)cc2C)nc1-n1nc(C)cc1C`, the inhibition by setting is: under setting [1], -11.1% (inactive); (mutant strain inhibition) -5.08%.

Turning to `CSc1cc(C)[nH]c(=O)n1`, the inhibition is, setting by setting: under setting [1], -8.71% (inactive); (mutant strain inhibition) -7.11%.

Take `Cc1nc2ccccc2cc1C(=O)N/N=C/c1ccc([N+](=O)[O-])cc1`: the inhibition reads like this: under setting [1], 65.1% (active); (mutant strain inhibition) 20.7%.

Turning to `CN(C)CCN=c1cc(-c2ccccc2)oc2ccc(Cl)cc12`, the inhibition is, setting by setting: under setting [1], 10.8% (inactive); (mutant strain inhibition) 15.6%.

Take `CC(C)(C)Cc1nnc(NC(=O)c2cc(-c3ccccc3)nc3ccccc23)s1`: the inhibition reads like this: under setting [1], 34.7% (inactive); (mutant strain inhibition) 9.7%.

For `Oc1cccc(C2c3[nH]c4ccccc4c3CCN2Cc2cnn(-c3ccccc3)c2)c1` (stereo unspecified), the inhibition under setting [1] was 59.9% (active) and the inhibition (mutant strain inhibition) was found to be -4%.

Turning to `CCOC(=O)c1ccc(NC(=S)Nc2cc(C)cc(C)n2)cc1`, the inhibition under setting [1] is 12.9% (inactive) and the inhibition (mutant strain inhibition) is 22.8%.

On to `Cc1ccc(C(=O)O)cc1N1C(=O)CCCC1=O`, for which the inhibition runs as follows: under setting [1], -14.9% (inactive); (mutant strain inhibition) -14.6%.

As to `Cc1ccc(S(=O)(=O)/N=C(/Nc2ccc3[nH]c(=O)[nH]c3c2)c2ccccc2)cc1`, the inhibition under setting [1] is -20.3% (inactive) and the inhibition (mutant strain inhibition) amounted to 0.61%.

As to `O=C(N/N=C/C=C/c1ccccc1)C1CC1(c1ccccc1)c1ccccc1` (stereo unspecified), the inhibition reads like this: under setting [1], 17.1% (inactive); (mutant strain inhibition) -3.76%.

In the case of `COC(=O)C1=C(C)N(c2ccc(C)cc2)/C(=C/c2ccc(O)cc2)C1=O`, the inhibition runs as follows: under setting [1], 5.84% (inactive); (mutant strain inhibition) 0.5%.

Consider `O=C(N/N=C/c1cc2c(cc1Br)OCO2)C1COc2ccccc2O1` (stereo unspecified), for which the inhibition was 29.9% (inactive) under setting [1] and 30% (mutant strain inhibition).

For `CC1(c2cccc([N+](=O)[O-])c2)CC(C)(C)N(C(=O)c2ccccc2)c2ccccc21` (stereo unspecified), the inhibition is, setting by setting: under setting [1], 75.8% (active); (mutant strain inhibition) 33.1%.

Regarding `CCSC1=NCCN1C(=O)c1ccc(S(=O)(=O)N(CC)CC)cc1`, the inhibition was 1.64% (inactive) under setting [1] and -5.04% (mutant strain inhibition).

As to `Cc1ccc(C2CC(c3cccc(NS(C)(=O)=O)c3)=NN2S(C)(=O)=O)cc1` (stereo unspecified), the inhibition under setting [1] is 4.24% (inactive) and the inhibition (mutant strain inhibition) is 6.73%.

With `COc1ccc(S(=O)(=O)N(C)CC(=O)N2CCCC2)cc1Cl`, the inhibition is, setting by setting: under setting [1], -0.67% (inactive); (mutant strain inhibition) 5.49%.

For the compound `O=C(N/N=C/c1ccc([N+](=O)[O-])cc1)c1c[nH]c2ccccc12`, the inhibition reads like this: under setting [1], -8.33% (inactive); (mutant strain inhibition) 14.7%.

For the compound `CCOc1cc(N2CCOCC2)c(OCC)cc1NC(=O)c1cc(C)nc2ccccc12`, the inhibition runs as follows: under setting [1], -14.2% (inactive); (mutant strain inhibition) -29.4%.

In the case of `CCCCc1cc2c(s1)CCCC/C2=N/O`, the inhibition was 63.2% (active) under setting [1] and 6.26% (mutant strain inhibition).

In the case of `COc1cccc2cc(S(=O)(=O)c3ccc(C)cc3)/c(=N/NS(=O)(=O)c3ccc(C)cc3)oc12`, the inhibition by setting is: under setting [1], -19.1% (inactive); (mutant strain inhibition) 0.47%.

In the case of `CCN1CCN(c2ccc(NC(=O)c3cnccn3)cc2)CC1`, the inhibition was 4.84% (inactive) under setting [1] and 4.5% (mutant strain inhibition).

For `c1ccc(-c2cn3cccnc3n2)cc1`, the inhibition under setting [1] was 7.76% (inactive) and the inhibition (mutant strain inhibition) was -1.07%.

Consider `CC(C)NC(=S)N1CCN(C(c2ccccc2)c2ccccc2)CC1`, for which the inhibition under setting [1] is 64.7% (active) and the inhibition (mutant strain inhibition) was determined as 29.4%.

Consider `COc1cccc(CC2(CO)CCN(Cc3cnc(-c4cccc(C)c4)nc3)CC2)c1`, for which the inhibition was -0.71% (inactive) under setting [1] and -25.4% (mutant strain inhibition).

Turning to `Cc1nnc(SCC(=O)N2CCc3ccccc3C2)s1`, the inhibition reads like this: under setting [1], 3.58% (inactive); (mutant strain inhibition) -9.75%.

As for `O=C(c1ccccc1)c1ccc2nc(N3CCCCC3)c3nncn3c2c1`, the inhibition by setting is: under setting [1], 60.2% (active); (mutant strain inhibition) 50.8%.

Regarding `Cc1ccc2c(c1)C1CN(C)CCC1N2S(=O)(=O)c1ccc(Oc2ccc([N+](=O)[O-])cc2)cc1` (stereo unspecified), the inhibition by setting is: under setting [1], 78.9% (active); (mutant strain inhibition) 62.2%.

As for `Cc1ccccc1NC(=O)CNc1ccccc1N1CCCCC1`, the inhibition was 67.2% (active) under setting [1] and 13.6% (mutant strain inhibition).

In the case of `CCCc1ccc(OCC(=O)NNC(=S)NC(=O)c2ccco2)cc1`, the inhibition is, setting by setting: under setting [1], 87.8% (inactive); (mutant strain inhibition) 88.2%.

Consider `COc1ccc(CN2CC(C(=O)NCCN3CCN(c4ccccc4F)CC3)CC2=O)cc1` (stereo unspecified), for which the inhibition runs as follows: under setting [1], 5.07% (inactive); (mutant strain inhibition) 14.3%.

Take `CCN1CCN(CCNC(=O)c2ccc(/C=C3/Sc4ccccc4N(Cc4cccc(C)c4)C3=O)cc2)CC1`: the inhibition reads like this: under setting [1], 83.7% (active); (mutant strain inhibition) 59.2%.

On to `CC1Cc2ccccc2N1C(=O)CSc1nnc(C2CC2)n1C` (stereo unspecified), for which the inhibition was -5.06% (inactive) under setting [1] and 2.15% (mutant strain inhibition).

Regarding `O=C(NNC(=O)C1CCN(c2ncccn2)CC1)c1ccccc1`, the inhibition was -10.9% (inactive) under setting [1] and -13.4% (mutant strain inhibition).

For `O=C(N/N=C/C=C/c1ccco1)c1cccs1`, the inhibition reads like this: under setting [1], -12.2% (inactive); (mutant strain inhibition) -0.62%.
